Here are results for 45 molecules from PubChem BioAssay AID588458 (Sanford-Burnham Center for Chemical Genomics, 2011).

In all, about 360,000 compounds went through this assay and about 3,000 (0.83%) were called active. Cut-off read from the data, not from the text of the source: active = inhibition above about 50%; inactive = the rest. The sample as a whole holds a higher share of actives than the screen did.

DNA (cytosine-5)-methyltransferase 1 (Homo sapiens), sequence (P26358 504-1616 limits assumed): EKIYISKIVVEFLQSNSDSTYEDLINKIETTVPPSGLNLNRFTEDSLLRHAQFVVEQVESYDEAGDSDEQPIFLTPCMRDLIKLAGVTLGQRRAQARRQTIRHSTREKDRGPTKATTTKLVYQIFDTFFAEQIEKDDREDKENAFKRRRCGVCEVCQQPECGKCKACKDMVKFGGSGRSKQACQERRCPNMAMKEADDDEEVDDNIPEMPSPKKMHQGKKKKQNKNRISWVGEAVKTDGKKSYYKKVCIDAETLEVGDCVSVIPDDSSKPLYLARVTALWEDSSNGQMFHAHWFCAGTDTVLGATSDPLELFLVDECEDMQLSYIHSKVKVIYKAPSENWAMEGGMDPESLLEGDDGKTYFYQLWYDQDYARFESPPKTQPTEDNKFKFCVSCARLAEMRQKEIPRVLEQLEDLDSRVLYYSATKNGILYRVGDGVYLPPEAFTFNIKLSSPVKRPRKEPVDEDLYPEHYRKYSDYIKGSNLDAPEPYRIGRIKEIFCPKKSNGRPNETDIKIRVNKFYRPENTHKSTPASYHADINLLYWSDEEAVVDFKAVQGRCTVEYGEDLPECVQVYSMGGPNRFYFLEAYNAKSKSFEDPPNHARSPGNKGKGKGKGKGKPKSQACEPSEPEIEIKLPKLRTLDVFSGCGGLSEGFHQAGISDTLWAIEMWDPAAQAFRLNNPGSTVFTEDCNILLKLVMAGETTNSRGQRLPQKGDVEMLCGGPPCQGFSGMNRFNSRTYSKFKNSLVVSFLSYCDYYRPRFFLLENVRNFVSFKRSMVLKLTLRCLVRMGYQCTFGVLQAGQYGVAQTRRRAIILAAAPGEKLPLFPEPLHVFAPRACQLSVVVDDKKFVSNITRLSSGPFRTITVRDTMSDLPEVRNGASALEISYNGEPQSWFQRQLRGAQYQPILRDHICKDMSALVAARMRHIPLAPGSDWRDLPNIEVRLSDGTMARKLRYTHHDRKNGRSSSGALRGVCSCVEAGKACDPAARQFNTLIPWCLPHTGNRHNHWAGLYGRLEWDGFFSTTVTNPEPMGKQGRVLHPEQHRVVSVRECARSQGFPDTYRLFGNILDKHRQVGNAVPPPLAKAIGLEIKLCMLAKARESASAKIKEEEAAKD

The experiment concerns the target DNA (cytosine-5)-methyltransferase 1 (Homo sapiens) (UniProt P26358). Description: human DNMT1 methyltransferase inhibitors, primary screen, biochemical, molecular beacon, fluorescence, HinP1I cleavage, uHTS (AID 588458). The following applies: at 10 µM, active compounds read high.
Turning to `COc1ccc(C(=O)OCC(=O)NCCCc2ccccc2)cc1OC`, the inhibition (reported as % activation of signal) is 0.32% (inactive). With `CC(C)c1cc(C(=O)N/N=C/c2ccoc2)c(O)c(C(C)C)c1` the figure was 13.8% (inactive). In the case of `CCN(C(=O)CSc1nnc2ccccn12)C1CCS(=O)(=O)C1` (stereo not given) it was 3.22% (inactive); in that of `Cc1cn([C@H]2C[C@H](O)[C@@H](/C=C/C(=O)NCCCc3ccccc3)O2)c(=O)[nH]c1=O`, 1% (inactive); in that of `Cc1nn(C)cc1N1C(=O)c2cccc3c(N)ccc(c23)C1=O`, 65% (active). With `FC(F)(F)c1ccc(-c2cccc3c2C2CC3CCN2Cc2ccccc2)cc1` (stereo not given) the figure was 5.02% (inactive).

Regarding `Cc1ccn2c(=O)nc(SCC(=O)NCc3ccc(F)cc3)nc2c1`, the inhibition (reported as % activation of signal) was -6.32% (inactive). Consider `CC1CCN(CCCNC(=O)CN2C(=O)CSc3ccc(S(=O)(=O)N4CCCCC4)cc32)CC1`, for which the inhibition (reported as % activation of signal) was 0.73% (inactive). With `CN(C)/C=C(/C(=O)c1ccc(Cl)cc1)S(=O)(=O)c1ccccc1` the figure was 70% (active); with `CC(C)(C)OC(=O)C[C@@H]1C/C=C\C[C@@H](CC(=O)N[C@@H](CO)Cc2ccccc2)C(=O)N2CCC[C@H]2COC1=O`, 1.28% (inactive); with `COC(=O)c1ccccc1NC(=O)C1(S(=O)(=O)c2ccc(Cl)cc2)CC1`, -0.08% (inactive). In the case of `O=C(COC(=O)c1ccc(S(=O)(=O)N2CCc3ccccc3C2)cc1)NC(=O)NCc1ccco1` it was 4.21% (inactive); in that of `O=C(COC(=O)C1CCCCC1)Nc1ccc([N+](=O)[O-])cc1`, -1.74% (inactive).

`CCOC(=O)c1cccc(NC(=O)C2CCCN(S(=O)(=O)c3cnc[nH]3)C2)c1` (stereo not given): the inhibition (reported as % activation of signal) was 76.5% (active). As to `C=CCn1c(=NC(=O)c2ccc(S(=O)(=O)N3CCCC3)cc2)sc2cc(NC(C)=O)ccc21`, the inhibition (reported as % activation of signal) was 57.7% (active). With `O=c1[nH][nH]c(C(F)(F)F)c1C=NCc1ccccc1Cl` the figure was -3.13% (inactive); with `Cc1cc(NC(=O)CN2C(=O)NC(CC(C)C)C2=O)no1` (stereo not given), 3.08% (inactive).

Turning to `Nc1nc(NCc2ccccc2)n(-c2ccccc2)n1`, the inhibition (reported as % activation of signal) was -0.22% (inactive). With `C=CCC[C@H](Cc1ccc(F)cc1)C(=O)OC[C@@H](Cc1c[nH]c2ccccc12)NC(=O)[C@H](CC=C)CC(=O)N[C@H](CO)Cc1ccccc1` the figure was 4.02% (inactive).

For `CCOC(=O)c1cccc(NC(=O)c2ccc(F)cc2F)c1`, the inhibition (reported as % activation of signal) was 2.92% (inactive). In the case of `COC(=O)CN1C(=O)N/C(=C/c2ccc(OC)c(C)c2OC)C1=O` it was 0.3% (inactive); in that of `COc1cc(C(C)=O)ccc1OC(C)C(=O)Nc1ccc(S(=O)(=O)N2CCCC2)cc1` (stereo not given), -3.33% (inactive).

As to `COc1cc(C2C3=C(CCCC3=O)OC3=C2C(=O)CCC3)ccc1OCC(=O)Nc1ccccc1`, the inhibition (reported as % activation of signal) is -1.83% (inactive). With `CSc1ncccc1C(=O)Nc1ccc(C)cn1` the figure was -0.42% (inactive); with `O=C(COC(=O)c1ccc(F)cc1F)Nc1ncccn1`, 67.4% (active); with `Cc1ccc(C(=O)O)cc1-c1ccc(/C=C2\SC(=O)N(CC(=O)Nc3ccc4c(c3)OCO4)C2=O)o1`, 12.5% (inactive). With `O=c1cc(CN2CCCCCCC2)c2c(ccc3ccccc32)o1` the figure was -0.34% (inactive); with `CCOc1ccc(NC(=O)CSc2ncnc3c2sc2ccccc23)cc1`, 11.2% (inactive).

On to `O=C1N[C@@H](Cc2ccccc2)C(=O)N2[C@@H]3N(S(=O)(=O)c4ccc(F)cc4)c4ccccc4[C@]3(Br)C[C@@H]12`, for which the inhibition (reported as % activation of signal) was -4.71% (inactive).

Turning to `O=C(CCc1nnc2ccc(NCc3ccco3)nn12)Nc1cc(F)ccc1F`, the inhibition (reported as % activation of signal) was 29.7% (inactive).

For the molecule `CCCNC(=O)c1cnc(-c2ccccc2)nc1-c1ccccc1`, the inhibition (reported as % activation of signal) was 0.2% (inactive).

Consider `CCCn1nc(C(=O)NNC(=O)CCOc2ccccc2OCC)c2ccccc2c1=O`, for which the inhibition (reported as % activation of signal) was 0.9% (inactive).

For `Cc1noc(C)c1COc1ccccc1C(=O)N(C)CC(=O)Nc1cccc(F)c1`, the inhibition (reported as % activation of signal) is 1.78% (inactive). In the case of `CC(=O)Nc1ccc(Nc2c3ccccc3nc3ccccc23)cc1` it was 57.2% (active); in that of `CCCCNC(=O)C1CCCNC1=O` (stereo not given), 2.28% (inactive). With `COC(=O)/C(=C\Nc1ccccc1)NC(=O)c1ccc(Cl)cc1Cl`, the inhibition (reported as % activation of signal) was -1% (inactive). As for `CCN1CC=C2C(C#N)=C(N)C(C#N)(C#N)[C@H](c3ccoc3)[C@H]2C1`, the inhibition (reported as % activation of signal) was 0.41% (inactive).

With `CCCCc1nc2cc(C(=O)N3CCCCC3CCO)ccc2o1` (stereo not given), the inhibition (reported as % activation of signal) was 0.96% (inactive). For the molecule `O=C1CC(c2ccccc2)CC(O)=C1C=NCCN1CCOCC1` (stereo not given), the inhibition (reported as % activation of signal) is 0.18% (inactive). In the case of `COc1ccc(C(=O)/C=C/c2ccc(-c3ccccc3)cc2)cc1CSCC(=O)O` it was 56% (active); in that of `O=C(CCC1CCCN(C(=O)c2ccc(F)c(F)c2)C1)N1CCN(c2ccccn2)CC1` (stereo not given), 3.2% (inactive); in that of `O=C(c1ccc(S(=O)(=O)NCc2ccco2)cc1)N1CCN(c2ccccc2)CC1`, 3.68% (inactive).

Consider `NNc1cccc(C=Cc2ccccc2)cc1=O`, for which the inhibition (reported as % activation of signal) was 75.5% (active).

Consider `CCCC/C=C/c1cccc2nncn12`, for which the inhibition (reported as % activation of signal) is 5.75% (inactive). With `CC(NC(=S)NC1CCCCC1)C(c1ccccc1)N1CCOCC1` (stereo not given), the inhibition (reported as % activation of signal) is 1.12% (inactive).
